# Source: PubChem BioAssay (NCI)
# “And” between values parts separate entries of the source, which are not always exact repeats. Identical values can stand only once. About 79,000 compounds went through this panel and 15% of them were active in at least one assay; those are over-represented in the sample as a whole. Where a structure was tested more than once in an assay, its records may differ in their call. The source made the active and inactive calls. Rule as the data show it: active = growth inhibition above about 70%; inactive = the rest.
# Columns and labels:
# [1] = NCI Yeast Anticancer Drug Screen. Data for the rad50 strain (AID 155);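 also: 0% = growth of vehicle-only cultures of the same strain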; conditions: S. cerevisiae rad50 strain growth inhibition; at 50.0 µM; stronger effect = higher value
# How it was run: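 DNA repair mutant yeast, compound exposure, growth read-out; inhibition is taken relative to vehicle.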
# [2] = NCI Yeast Anticancer Drug Screen. Data for the mec2-1 strain (AID 157); conditions: S. cerevisiae mec2-1 strain, at 50.0 µM, stronger effect = higher value
# How it was run: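 Using mec2-1 yeast: add compound, measure growth, express inhibition versus vehicle-treated cultures.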
# [3] = NCI Yeast Anticancer Drug Screen. Data for the sgs1 mgt1 strain (AID 161);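 also: 0% = growth of cultures given vehicle only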; conditions: S. cerevisiae sgs1 mgt1 strain, at 50.0 µM, stronger effect = higher value
# How it was run: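 Yeast cells carrying a defined DNA-repair defect were exposed to test compounds. Growth inhibition was measured relative to vehicle-treated controls.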
# [4] = NCI Yeast Anticancer Drug Screen. Data for the cln2 rad14 strain (AID 165);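 also: 0% = growth equal to vehicle treated cultures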; conditions: S. cerevisiae cln2 rad14 strain, at 50.0 µM, stronger effect = higher value
# How it was run: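 Yeast strain cln2 rad14, bearing defects in cell cycle control and DNA repair, serves as the test system; values reflect growth inhibition compared with vehicle.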
# [5] = NCI Yeast Anticancer Drug Screen. Data for the bub3 strain (AID 167); conditions: S. cerevisiae bub3 mutant strain, at 50.0 µM, stronger effect = higher value
# How it was run: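 In this screen, a yeast mutant lacking normal mitotic checkpoint function is challenged with compound. Relative growth versus vehicle gives the inhibition value.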
# [6] = NCI Yeast Anticancer Drug Screen. Data for the mlh1 rad18 strain (AID 175); conditions: S. cerevisiae mlh1 rad18 strain growth inhibition; at 50.0 µM; stronger effect = higher value
# How it was run: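 Steps: expose repair-defective yeast to compound; measure growth; express inhibition against vehicle-treated controls.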
SMILES,growth inhibition [1],growth inhibition [2],growth inhibition [3],growth inhibition [4],growth inhibition [5],growth inhibition [6]
Nc1ncnc2c1c(Cl)cn2C1OC(CO)C(O)C1O (stereo unspecified),10.1% (inactive),15.2% (inactive),12% (inactive),32.4% (inactive),19.2% (inactive),26.4% (inactive)
O=C(Cl)C1CCC1,11% (inactive),-5.35% (inactive),10.1% (inactive),-4.65% (inactive),-7% (inactive),16.1% (inactive)
CN1CCC2(CC1)c1ccccc1-c1ccccc12,-7.7% (inactive),-20.6% (inactive),-2.6% (inactive),-25% (inactive),-12.7% (inactive),-38.7% (inactive)
CCCCSP(=S)(SCCCC)SCCCC,36.6% (inactive),15.1% (inactive),38.5% (inactive),-20.2% (inactive),10.1% (inactive),42% (inactive)
CC(C)CCC(=O)c1ccoc1,-2.45% (inactive),-9.95% (inactive),-1.55% (inactive),3.65% (inactive),5.45% (inactive),-28.6% (inactive)
Nc1ccc([N+](=O)[O-])cc1[N+](=O)[O-],-24.9% (inactive),5.4% (inactive),-21.2% (inactive),-8.8% (inactive),0.6% (inactive),11% (inactive)
C#CCN1C(=O)CN2C(Cl)(Cl)C2(c2ccccc2)c2cc(Cl)ccc21 (stereo unspecified),20.1% (inactive),16.1% (inactive),-13.4% (inactive),-1.8% (inactive),3.35% (inactive),37.6% (inactive)
COc1ccc(/C=C/c2cc(OC)c3c(c2)OCO3)cc1O,4.4% (inactive),5.45% (inactive),-9.55% (inactive),0.9% (inactive),1.7% (inactive),-7.75% (inactive)
c1ccc2c(c1)-c1ccccc1C1NC21 (stereo unspecified),21.3% (inactive) and 69% (inactive),2.3% (inactive) and 47.4% (inactive),21.9% (inactive) and 48.2% (inactive),10.7% (inactive) and 56.1% (inactive),20.5% (inactive) and 98.5% (active),-50.5% (inactive) and 51.2% (inactive)
COc1ccc(C(OCC2OC(n3ccc(NC(=O)c4ccccc4)nc3=O)CC2OP2(=S)SCCS2)(c2ccccc2)c2ccc(OC)cc2)cc1 (stereo unspecified),10.6% (inactive),-13.1% (inactive),-4.1% (inactive),10% (inactive),37% (inactive),78.7% (active)
[CH3][Sb]([CH3])[S]C1OC(CO)C(O)C(O)C1O (stereo unspecified),-10.3% (inactive),0.9% (inactive),29.9% (inactive),-15.8% (inactive),25.5% (inactive),-17.8% (inactive)
O=C(Cl)OCCOCCOC(=O)Cl,-4.35% (inactive),-6.1% (inactive),6.95% (inactive),-28.1% (inactive),-3.15% (inactive),-4.4% (inactive)
S=P(Nc1ccccc1Cl)(Nc1ccccc1Cl)c1ccccc1,30.3% (inactive),25.8% (inactive),39.9% (inactive),37.9% (inactive),39.4% (inactive),21% (inactive)
CN1CCC2CC(=O)NC1(C)C2(C)C (stereo unspecified),13.2% (inactive),2.05% (inactive),17.9% (inactive),4.5% (inactive),-2.2% (inactive),11.9% (inactive)
CN(C)C1COC2Cc3ccccc3C1O2 (stereo unspecified),-25.6% (inactive) and -13.6% (inactive),-26.2% (inactive) and -9.45% (inactive),-3.65% (inactive) and 1.7% (inactive),-22.4% (inactive) and 3.5% (inactive),-0.15% (inactive) and -8.75% (inactive),-77.4% (inactive) and -90.5% (inactive)
O=C(O)CC(=O)O.[Ti].[c-]1[c-][c-][cH-][c-]1.[c-]1[c-][c-][cH-][c-]1,-12.4% (inactive),-5.75% (inactive),-6.8% (inactive),-51.6% (inactive),0.2% (inactive),-0.95% (inactive)
O=C(NC1CCCCC1)c1c(O)[nH]c(=S)[nH]c1=O,-20.4% (inactive),-0.3% (inactive),14.8% (inactive),12.2% (inactive),-4.9% (inactive),-0.55% (inactive)
C1CN1[PH+](N1CC1)N1CC1.[C-]#[O+].[C-]#[O+].[C-]#[O+].[C-]#[O+].[C-]#[O+].[Cr],-5.55% (inactive),-4.65% (inactive),-0.75% (inactive),-11.8% (inactive),2.4% (inactive),-17.3% (inactive)
CCOC(=O)C1C2(C)NC(=O)C1(Cc1ccccc1)c1ccc(O)cc1O2 (stereo unspecified),4.05% (inactive),3.1% (inactive),-13.1% (inactive),0.05% (inactive),2.5% (inactive),-1.05% (inactive)
CC(CC(C)(C)C)C(=O)Cl (stereo unspecified),7.85% (inactive),-2.7% (inactive),5.35% (inactive),10.9% (inactive),4.15% (inactive),23.4% (inactive)
CCN1C(=O)C(=C/C=C/c2ccc([N+](=O)[O-])cc2)C(=O)N(CC)C1=S,8.55% (inactive),9.95% (inactive),19.1% (inactive),19.9% (inactive),18.6% (inactive),18.1% (inactive)
CCOC(=O)C(=O)CC(=O)[C@H]1CC[C@H]2[C@@H]3CC[C@@H]4C[C@H](O)CC[C@]4(C)[C@H]3C(=O)C[C@]12C,30.6% (inactive),15.3% (inactive),40.8% (inactive),37.5% (inactive),-3.8% (inactive),34.7% (inactive)
O=C1NC2(CCCCC2)C(=O)N1CCCCCN(CCCl)CCCl,22.8% (inactive),18.4% (inactive),2.1% (inactive),-25.4% (inactive),-9.75% (inactive),-0.3% (inactive)
CC12CC3OC(=O)C1COC14OC5(C2C1=O)C(O)(CCC1C4CC(O)C2(O)CC=CC(=O)C12C)C(=O)OC35C (stereo unspecified),5.85% (inactive),7.95% (inactive),8.3% (inactive),11.2% (inactive),-1.3% (inactive),-40.8% (inactive)
COc1ccc(C=C2C(=O)NC(=O)NC2=O)cc1OC,10.7% (inactive),-0.6% (inactive),22.2% (inactive),8.8% (inactive),-11.8% (inactive),23.9% (inactive)
CC1CN=C(Nc2ccc(F)c(Cl)c2)S1 (stereo unspecified),-14.4% (inactive),-16.1% (inactive),-44.9% (inactive),8.65% (inactive),-0.25% (inactive),-22.9% (inactive)
